Source: PubChem BioAssay (National Center for Advancing Translational Sciences (NCATS))
PLK1 PBD inh – blocks phosphopeptide binding to human PLK1 polo-box domain; P53350; Plk1 PBD binding of FITC phosphopeptide, fluorescence polarization; Potency, µM, without a hit: max response, negative = inhibition, actives largely listed as inhibitors; hit rate 2.8% among 360,000; note: series mostly up to about 57 µM; nearly all actives have a fitted effect of over 65% in size
VDR inh – vitamin D3 receptor (human) inhibition; VDR-SRC2-3 peptide fluorescence polarization, 2 h; Potency, µM, without a hit: max response, negative = inhibition, most hits filed as inhibitors; hit rate 0.93% among 400,000
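VDR–SRC2-3 interaction, FP format. Cmpds 23 nl via pintool, brief spin, 2 h ambient incubation.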
TDP1 cell CPT – DT40-hTDP1 cell growth loss with CPT; chicken DT40 Tdp1-/-;hTDP1 cells + 20 nM CPT, ATP luminescence, 48 h; Potency, µM (doses to about 46.2 µM), inactives show at the top dose activity change, negative = growth inhibition, most hits filed as inhibitors; hit rate 12% among 420,000; note: nearly all actives have a fitted effect of over 55% in size
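Chicken DT40 Tdp1-/- cells stably complemented with human TDP1 were seeded at 400 cells/well in medium containing 20 nM camptothecin, exposed to pin-transferred compounds, and grown at 37 °C for at least 48 hr. Viability was read as ATP luminescence.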
DT40 TDP1 no CPT – qHTS for Inhibitors of human tyrosyl-DNA phosphodiesterase 1 (TDP1): qHTS in cells in absence of CPT; DT40 Tdp1-/- hTDP1 cells, no CPT, ATP luminescence, 48 h; Potency, µM (series often up to 46.2 µM), for inactives: at the top dose activity change, negative = growth inhibition, hits mostly inhibitors; hit rate 15% among 420,000; note: nearly all actives have a fitted effect of over 55% in size
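Growth of hTDP1-complemented DT40 Tdp1-knockout cells is measured by ATP luminescence after at least 48 hr compound exposure at 37 °C, with DMSO substituting for the 20 nM CPT used in the parallel screen.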
TDP1 inh – inhibitors of human tyrosyl-DNA phosphodiesterase TDP1; recombinant TDP1, AlphaScreen DNA substrate cleavage; Potency, µM (doses to about 130 µM), inactives show at the top dose activity change, negative = inhibition, most hits filed as inhibitors; hit rate 0.28% among 350,000; note: nearly all actives have a fitted effect of over 40% in size
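E. coli-derived human Tdp1, 1 nM final. Cpd preinc 15 min RT; substrate 15 nM final, 5 min RT; AS bead mix 10 ug/ml final, 10 min RT. Signal loss = tyrosine-FITC cleavage. No-enzyme wells = max signal.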
KAT2A inh – blocks human GCN5L2 histone acetyltransferase; Q92830; GCN5L2 HAT assay, ThioGlo1 CoA-SH fluorescence; Potency, µM (titrated, usually from 58.9 µM), for the others: at the top dose activity change, negative = inhibition, hits mostly inhibitors; hit rate 0.21% among 390,000
Target sequence (Q92830 whole entry, looked up): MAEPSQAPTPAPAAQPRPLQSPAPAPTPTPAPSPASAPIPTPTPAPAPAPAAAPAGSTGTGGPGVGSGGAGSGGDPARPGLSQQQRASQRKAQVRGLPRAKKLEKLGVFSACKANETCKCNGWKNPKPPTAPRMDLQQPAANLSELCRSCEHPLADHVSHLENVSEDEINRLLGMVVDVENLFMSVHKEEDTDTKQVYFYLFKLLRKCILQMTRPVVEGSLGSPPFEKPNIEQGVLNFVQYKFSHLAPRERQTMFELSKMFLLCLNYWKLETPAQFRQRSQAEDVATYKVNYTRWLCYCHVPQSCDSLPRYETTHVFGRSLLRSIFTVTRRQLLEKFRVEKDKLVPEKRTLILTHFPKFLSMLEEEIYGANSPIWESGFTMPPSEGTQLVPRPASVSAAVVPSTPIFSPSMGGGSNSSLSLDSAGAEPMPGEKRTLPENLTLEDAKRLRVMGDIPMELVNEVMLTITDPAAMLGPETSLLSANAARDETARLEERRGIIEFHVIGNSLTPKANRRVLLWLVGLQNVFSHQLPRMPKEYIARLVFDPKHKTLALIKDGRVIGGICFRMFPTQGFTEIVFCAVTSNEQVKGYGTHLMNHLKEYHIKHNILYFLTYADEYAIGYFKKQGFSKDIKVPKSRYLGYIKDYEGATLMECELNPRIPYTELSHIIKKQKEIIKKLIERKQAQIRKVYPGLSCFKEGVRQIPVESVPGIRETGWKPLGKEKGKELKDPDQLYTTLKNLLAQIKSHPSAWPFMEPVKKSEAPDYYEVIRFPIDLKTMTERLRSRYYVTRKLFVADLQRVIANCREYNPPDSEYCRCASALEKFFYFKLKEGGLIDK
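Compounds, pin-transferred from DMSO stocks, meet 20nM GCN5L2 for 15 min before the reaction begins with H3(1-25) peptide (75uM) and acetyl-CoA (70uM). Thiol-reactive ThioGlo1 reports CoA release over 20 min at room temperature.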
Starred values were filed as active, the others as inactive; [ ] = dose if it differs, or a comment. Only some compounds are listed: those with a hit (about 18% of all), similar ones and a draw of the others. Calls come from the whole dose curve; as a rule, active = well fitted curve in the direction sought with a large enough effect; inconclusive = small, poorly fitted or top-dose-only effect, or another doubt; inactive = no such curve, though single readings can be large; an effect the other way counts as inactive or inconclusive. % is set by controls: 0 for no effect and ±100 for the full control effect; potency is the fitted concentration of half-maximal effect.

For CCOC(=O)CSc1cc(CS(=O)c2ccc(Cl)cc2)nc(-c2ccccc2)n1 (stereo not given) the results were PLK1 PBD inh 0%, VDR inh -1%, TDP1 cell CPT inconclusive, DT40 TDP1 no CPT inconclusive, TDP1 inh 2% and KAT2A inh -2%.
For Cc1nc(SCC(=O)Nc2ccccc2)c2oc3ccccc3c2n1 the results were PLK1 PBD inh -1%, VDR inh 12%, TDP1 cell CPT -5%, DT40 TDP1 no CPT -30%, TDP1 inh -5% and KAT2A inh -1%.
For Cc1cccc(N2C(=O)C(Cl)=C(Nc3c(C)n(C)n(-c4ccccc4)c3=O)C2=O)c1C the results were PLK1 PBD inh -9%, VDR inh inconclusive, TDP1 cell CPT inconclusive, DT40 TDP1 no CPT inconclusive, TDP1 inh 1% and KAT2A inh 0%.
For CC1CCN2c3ccccc3CC3(C(=O)OC(C)(C)OC3=O)C2C1 (stereo not given) the results were VDR inh -18%, TDP1 cell CPT inconclusive, DT40 TDP1 no CPT 10µM* and TDP1 inh 2%.
Screening CC(C)OC(=O)c1cc2c(ccn2C)n1CC(=O)N(Cc1ccccc1)c1ccc(F)cc1 returned PLK1 PBD inh -4%, VDR inh -11%, TDP1 cell CPT 16µM*, DT40 TDP1 no CPT 21µM*, TDP1 inh 0% and KAT2A inh -7%.
CCNc1ncc2nc(-c3ccc(Cl)cc3)c(=O)n(CCC#N)c2n1 was read as VDR inh -7%, TDP1 cell CPT 2%, DT40 TDP1 no CPT 0% and KAT2A inh 0%.
Screening Cc1c(Cl)cccc1NC(=S)NC1CCN(C(C)C)CC1 returned PLK1 PBD inh -4%, VDR inh -24%, TDP1 cell CPT -23%, DT40 TDP1 no CPT -4%, TDP1 inh -3% and KAT2A inh 5%.
`COc1cc(/C=C2/C(=N)N3N=C(CC(=O)N4CCOCC4)SC3=NC2=O)ccc1OCc1ccc(F)cc1` gave PLK1 PBD inh inconclusive, VDR inh -17%, TDP1 cell CPT -11%, DT40 TDP1 no CPT 16%, TDP1 inh 6% and KAT2A inh -31%.
CC(=O)[C@H]1[C@H]([C@H](O)[C@H](O)CO)O[C@](O)(C(=O)O)C[C@@H]1O was read as PLK1 PBD inh 4%, VDR inh -8%, TDP1 cell CPT 6%, DT40 TDP1 no CPT -6% and KAT2A inh -1%.
COc1cccc(Cn2c(C)c(CNC3CCCCC3)c(C(=O)O)c2C)c1 was read as VDR inh 20%, TDP1 cell CPT 5%, DT40 TDP1 no CPT -1%, TDP1 inh 3% and KAT2A inh -1%.
For CC(OC(=O)/C=C/c1ccccc1)C(=O)Nc1cccc(C#N)c1 (stereo not given) the results were PLK1 PBD inh -4%, VDR inh 7%, TDP1 cell CPT 16µM*, DT40 TDP1 no CPT 16µM*, TDP1 inh 0% and KAT2A inh 5%.
For Cc1cccn2c(=O)c(C=O)c(Cl)nc12 the results were PLK1 PBD inh -12%, VDR inh inconclusive, TDP1 cell CPT 2.6µM*, DT40 TDP1 no CPT 2.3µM*, TDP1 inh 6% and KAT2A inh -3%.
COc1cc(OC)cc(C(=O)OC/C(O)=C(\C#N)c2nc3ccccc3[nH]2)c1 was read as PLK1 PBD inh 0%, VDR inh -4%, TDP1 cell CPT inconclusive, DT40 TDP1 no CPT inconclusive, TDP1 inh 6% and KAT2A inh 8%.
For CCCn1cc(SCC(=O)Nc2cc(C)on2)c2ccccc21 the results were PLK1 PBD inh -1%, VDR inh -19%, TDP1 cell CPT -4%, DT40 TDP1 no CPT -9%, TDP1 inh 5% and KAT2A inh -7%.
COc1ccc(NC(=O)c2sc3nc(-c4cccnc4)ccc3c2N)cc1 was read as PLK1 PBD inh -18%, VDR inh 1%, TDP1 cell CPT 9%, DT40 TDP1 no CPT -20% and KAT2A inh -19%.
O=C(Cc1ccccc1F)NCC1(N2CCOCC2)CCCCC1 was read as PLK1 PBD inh -4%, VDR inh 0%, TDP1 cell CPT -7%, DT40 TDP1 no CPT -2%, TDP1 inh 3% and KAT2A inh -2%.
O=S(=O)(NCc1ccccc1Cl)c1ccc(N2CCCCS2(=O)=O)cc1 was read as VDR inh -11%, TDP1 cell CPT 16µM*, DT40 TDP1 no CPT 21µM*, TDP1 inh 4% and KAT2A inh 21%.
CC(C)C(=O)Nc1nc2c(ncn2[C@H]2CC(O)[C@@H](CO)O2)c(=O)[nH]1 (stereo not given in full) was read as VDR inh inconclusive, TDP1 cell CPT 11µM*, DT40 TDP1 no CPT 13µM* and TDP1 inh 0%.
C=CCN1c2ccccc2[C@]23C[C@@H](C(=O)OC)N(C(=O)COCc4ccccc4)C2=NC(C(=O)OC)=C(C(=O)OC)[C@H]13 was read as TDP1 inh -7%[21 µM].
For O=C(NC1CCCC1)c1ccc2c(c1)N(Cc1ccc(C(F)(F)F)cc1)C(=O)c1ccccc1S2 the results were VDR inh -13%, TDP1 cell CPT 21µM*, DT40 TDP1 no CPT 9.2µM*, TDP1 inh 5% and KAT2A inh -7%.
